The list is not random: actives were taken first. Their share in the collection is about 2.4%.
Rango complex inh: inhibitors of Rango-importin beta complex formation. hit rate 0.031% among 340,000. Rango CFP/YFP FRET sensor + importin beta, 45 min. Potency, µM (doses to about 92.2 µM), without a hit: at the highest dose inhibition of complex formation; calls by dose curve;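 further: 0% = DMSO wells and 100% = buffer wells lacking importin beta; nearly all actives have a fitted effect of over 15% in size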
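FRET biosensor Rango (snurportin 1 IBB between N-terminal EYFP and C-terminal Cerulean), 50 nM in PBS/1 mM DTT/0.02% Tween-20/0.1% BSA, preincubated 5 min RT with compound; 0.125 microM importin beta added, 45 min RT, CFP/YFP FRET ratio read.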
ALOX12 inh: blocks human arachidonate 12S-lipoxygenase; Potency, µM (titrated, usually from 108 µM), inactives show at the highest dose activity change, negative = inhibition, usual class: inhibitors; purified 12hLO, xylenol orange hydroperoxide absorbance; hit rate 1.1% among 580,000; P18054; further: on the % scale 0 is the no-effect control and ±100 the full control effect
Target sequence (P18054 whole entry, looked up): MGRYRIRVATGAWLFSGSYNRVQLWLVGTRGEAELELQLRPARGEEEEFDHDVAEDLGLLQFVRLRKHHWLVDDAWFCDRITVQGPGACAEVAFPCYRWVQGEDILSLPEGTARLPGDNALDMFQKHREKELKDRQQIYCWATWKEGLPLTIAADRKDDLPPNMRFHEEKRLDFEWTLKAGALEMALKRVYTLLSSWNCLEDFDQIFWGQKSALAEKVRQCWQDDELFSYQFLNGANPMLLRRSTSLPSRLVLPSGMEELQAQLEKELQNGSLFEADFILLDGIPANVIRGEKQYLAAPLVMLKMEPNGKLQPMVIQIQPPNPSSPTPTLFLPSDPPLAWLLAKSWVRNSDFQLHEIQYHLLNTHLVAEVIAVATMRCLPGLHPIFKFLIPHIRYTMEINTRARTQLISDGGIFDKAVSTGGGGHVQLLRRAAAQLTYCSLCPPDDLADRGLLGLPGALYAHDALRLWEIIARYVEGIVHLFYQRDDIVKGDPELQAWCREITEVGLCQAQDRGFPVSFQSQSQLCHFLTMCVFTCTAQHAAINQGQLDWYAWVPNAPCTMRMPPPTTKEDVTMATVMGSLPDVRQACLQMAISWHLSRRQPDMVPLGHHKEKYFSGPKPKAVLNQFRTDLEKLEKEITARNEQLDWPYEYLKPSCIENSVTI
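Hydroperoxide product was detected by ferrous iron/xylenol orange as the 573 to 405 nm absorbance ratio. Arachidonic acid at 40 uM (final) was turned over for 30 min at room temperature by 150 nM human 12hLO, pH 7.0 Hepes buffer, after 15 min compound preincubation.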
PTAP TSG101 blk: blocks PTAP/TSG101 interaction to inhibit HIV-1 budding; Q99816; Fluorescence polarization, FITC-PTAP peptide / Tsg101 binding; Potency, µM (doses to about 115 µM), for inactives: at the highest dose activity change, negative = inhibition, most hits filed as inhibitors; 340,000 tested, under 10 active; active means well fitted inhibition curve with a large enough effect in the main read-out, with a control signal flat, not every such curve was filed as active; inconclusive means small, poorly fitted or top-dose-only effect, or effect the other way, or a change in a side signal; inactive means no such curve, though single readings can be large or run the other way; further: % of control where 0% means no effect
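FP read-out: FITC-PTAP peptide, 50 nM final, binding Tsg101 binding domain, 10 uM final; 20 min, r.t.; 10 mM HEPES pH 7.5, 0.15 M NaCl, 0.01% Tween 20, 3 mM EDTA, 0.1 mM TCEP.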
TDP1 block: TDP1 (human) enzyme inhibition. Potency, µM (titrated, usually from 130 µM), for the others: top-dose activity change, negative = inhibition, usual class: inhibitors. AID 485290. hit rate 0.28% among 350,000. recombinant TDP1, AlphaScreen DNA substrate cleavage; further: on the % scale 0 is the no-effect control and ±100 the full control effect; nearly all actives have a fitted effect of over 40% in size
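Steps: enzyme plus compound, 15 min RT; add biotin/phosphotyrosine-FITC oligonucleotide (15 nM final), react 5 min; add donor/acceptor beads (10 ug/ml final), 10 min; read AlphaScreen. Tdp1 at 1 nM final.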
Rango dissoc inh: prevents RanGTP from dissociating the Rango-importin beta complex; O95149+P62826; Biochemical FRET Rango-importin beta, RanGTP-induced dissociation; Potency, µM (series often up to 46.1 µM), for inactives: top-dose activity change, negative = inhibition; hit rate 0.071% among 340,000; calls by dose curve; further: % of control where 0% means no effect; nearly all actives have a fitted effect of over 45% in size
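Compounds sat 5 min at room temperature with 0.1 uM Rango biosensor plus 0.25 uM importin beta, then FRET pre-read. RanGTP-RCC1 (0.6 uM Ran, 2mM GTP, 0.2 uM RCC1) added for 45 min, and the CFP/YFP post-read measured blocked complex dissociation.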
ClpP mod: qHTS Assay for Activators of ClpP; purified B. subtilis ClpP, FRET peptide cleavage, 20 min; Potency, µM (series often up to 57.5 µM), for the others: at the top dose activity change, negative = active; hit rate 1.9% among 340,000; AID 651965, 2013; active means well fitted falling curve with a large enough effect; inconclusive means small, poorly fitted or top-dose-only effect; inactive means no such curve, though single readings can be large or run the other way; further: the source files actives as falling curves though it sought activators and does not explain the sign; nearly all actives have a fitted effect of over 65% in size
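FRET quenching reversal measured ClpP activation: 10 microg/mL B. subtilis ClpP at pH 8 with the FRET-FV decapeptide, read at 430 nm after 320 nm excitation. The 20-min minus 0-min signal was scaled between DMSO/no-enzyme wells and ADEP (5.8 microM final).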
* marks the source's active call; other numbers are inactive results; ? = inconclusive; nt = not tested or not shown; ! = not active in a repeat; [ ] = dose if it differs, or a comment. Unless noted, the call rests on the fitted dose curve; in most records, active means well fitted curve in the direction sought with a large enough effect; inconclusive means small, poorly fitted or top-dose-only effect, or another doubt; inactive means no such curve, though single readings can be large; an effect the other way counts as inactive or inconclusive. Potency means the concentration at half of the fitted maximal effect.

SMILES	Rango complex inh	ALOX12 inh	PTAP TSG101 blk	TDP1 block	Rango dissoc inh	ClpP mod
COCc1nncn1C1CCN(S(=O)(=O)c2cccc(OC)c2)CC1	nt	59%	nt	nt	nt	nt
CCn1c(CCCOc2ccc(Cl)cc2Cl)n[nH]c1=S	1%	25µM*!	-5%	4%	-16%	nt
CC1(C)Cc2c(c(N3CCOCC3)nc3sc4c(NCCc5ccccc5)nnnc4c23)CO1	nt	15%	nt	nt	nt	nt
COc1ccc(-c2cc(C[C@H]3CNCC[C@H]3CC(=O)NCc3ccc(F)cc3)no2)cc1	nt	-12%	nt	nt	nt	nt
Cn1c(=N)c(S(=O)(=O)c2ccc(F)cc2)cc2c(=O)n3ccccc3nc21	?	?	-10%	-3%	?	-7%
O=C(N/N=C/c1ccc2ncccc2c1)c1cc(-c2cccs2)nc2ccccc12	?	-17%	0%	nt	?	3%
O=C(Nc1ccc(S(=O)(=O)N2CCOCC2)cc1)c1nc(-c2ccccc2)n(-c2ccccc2)n1	nt	32%	nt	nt	nt	nt
COc1ccc2c(c1)NC(c1cc(Cl)cc(Cl)c1O)c1cccn1-2 (configuration not stated)	2%	32µM*	16%	3%	-16%	nt
Cc1ccc(NC(=O)c2sc3nc(-c4ccc(C)cc4)ccc3c2N)cc1	nt	16%	nt	nt	nt	nt
O=C(NCCCn1cccn1)C1CN(S(=O)(=O)c2cccnc2)CC12CCCCC2 (configuration not stated)	nt	45%	nt	nt	nt	nt
COc1ccc(NC(=O)CN(C)C(=O)c2sc3cc(Cl)ccc3c2Cl)cc1	0%	-18%	-1%	4%[0.505 µM]	-6%	28µM*
O=C(CSc1nnc(-c2cccnc2)n1CCN1CCCCC1)Nc1cccc(Cl)c1	-3%	-3%	-4%	4%	1%	16µM*
COc1ccc(/C=N/n2c(-c3ccccc3)n[nH]c2=S)cc1	-3%	?	-3%	6%	11%	-1%
O=S(=O)(NC[C@H]1O[C@@H](CO)[C@@H](O)[C@H]1N1CCCC1)c1cccs1	nt	16µM*	nt	nt	nt	nt
COc1ccc(C(=O)O)cc1S(=O)(=O)Nc1cc(Cl)ccc1OCC(F)(F)F	nt	9%	nt	nt	nt	nt
COc1ccc(S(=O)(=O)n2ccnc2)c2cccnc12	1%	?	-3%	4%	?	13µM*
Cc1cccc(NC(=O)c2ccoc2C)n1	0%	0%	-4%	6%	-11%	28µM*
O=C(O)/C=C/c1nc(-c2ccccc2)n2ccccc12	?	?	1%	-5%	?	32µM*
Cc1cc(C)cc(NS(=O)(=O)c2ccc3[nH]cc(C(=O)NC4CCCCC4)c(=O)c3c2)c1	nt	?	nt	5%	nt	7%
COc1ccc2nc(N3CCCCC3)c(C#N)cc2c1	?	1%	54%	40µM*	?	-28%
CCc1noc([C@@H]2CC(F)(F)CN2C(=O)Cc2ccncc2)n1	nt	50%	nt	nt	nt	nt
CCc1cc(Cn2nc(-c3ccccc3)cc2C(=O)NCc2cccs2)on1	-3%	8.9µM*	-3%	-4%	-3%	-8%
Cc1ccc(S(=O)(=O)N2CCOCC2)cc1NC(=O)COC(=O)/C=C/c1ccco1	0%	-5%	5%	28µM*	5%	1%
S=C1NC2=C(CCc3ccccc32)C(c2ccc(Cl)cc2)N1 (configuration not stated)	nt	28µM*	nt	nt	nt	nt
C/C(=N\NC(=S)NCCc1ccccc1)c1cccs1	?	45µM*	-19%	-3%	-27%	-3%
SMILES	Rango complex inh	ALOX12 inh	PTAP TSG101 blk	TDP1 block	Rango dissoc inh	ClpP mod
N/C(=N\OC(=O)COc1ccccc1Cl)c1ccccn1	-1%	15%	-2%	1%	6%	14µM*
Cc1cc(SCc2sc(-c3ccc(C(F)(F)F)cc3)nc2C)ccc1OCC(=O)O	nt	1%[57.4 µM]	nt	nt	nt	nt
COC(=O)c1ccccc1NC(=O)c1ccc(COc2ccc3c(c2)CCC3)cc1	0%	3%	-3%	-8%	3%	?
CCOc1ccccc1C1NC(=O)N(CC(=O)N(C)c2ccccc2)C2=C1C(=O)OC2 (configuration not stated)	nt	7%	nt	nt	nt	nt
COc1ccc2c(c1)[C@H]1[C@H](CO2)[C@H](c2ccccc2)[C@]2(C)C(=O)Nc3cc(Cl)ccc3C(=O)N12	?	nt	1%	nt	19%	-10%
O/N=C1/CCc2cccc3cccc1c23	-2%	-4%	-5%	1%	0%	?
COc1ccc(C2(c3ccc(O)cc3O)CC(c3ccccc3Cl)NC(=S)N2)cc1 (configuration not stated)	-1%	18µM*	-8%	9%	1%	nt
O=C(O)c1ccc2[nH]c3c(c2c1)CSCC3	?	nt	0%	20µM*	-1%	2%
CCOc1ccc(CNC(=O)CCS(=O)(=O)Cc2ccccc2C)cc1OC	4%	-2%	-1%	0%	0%	2%
COc1ccc(OC)c(/C=C/C(=O)OCC(=O)Nc2cccc(Oc3ccccc3)c2)c1	?	-15%	0%	-5%	-4%	35µM*
CC(C)CN1C(=O)c2ccc(NC(=O)c3ccccc3F)cc2C1=O	0%	-4%	-2%	-1%	1%	32µM*
CC(=O)Nc1cnc(-c2ccccc2C(F)(F)F)cn1	nt	21%	nt	nt	nt	-26%
COc1ccc(C(=O)NC(=S)Nc2cccc(S(=O)(=O)N3CCOCC3)c2)cc1	-5%	28µM*	-5%	4%	?	-1%
COC(=O)c1cccc(NC(=O)c2c(OC)cc(=O)n3c2CCCC3)c1	nt	29%	nt	nt	nt	nt
C=CCn1c(=O)c2ccc(C(=O)NCc3ccccc3)cc2n(Cc2cccc(Cl)c2)c1=O	0%	-1%	-1%	-3%	-10%	28µM*
CC(=O)N=C1SC2CS(=O)(=O)CC2N1c1c(Cl)cccc1Cl (configuration not stated)	5%	-7%	-4%	1%	1%	32µM*
C(=C/c1ccccc1)/CN1CCN(C(c2ccccc2)c2ccccc2)CC1	nt	nt	nt	11%[56.1 µM]	nt	nt
CCN(CC)c1nn2c(=O)c(C(=O)NCCc3cccc(C)c3)cnc2s1	nt	-11%	nt	5%	nt	11µM*
